Screens deposited in PubChem by National Center for Advancing Translational Sciences (NCATS).
uPA generation = inhibitors of cell surface uPA generation | cell surface uPA generation assay, qHTS | Potency, µM (titrated, usually from 38.3 µM), inactives show at the highest dose activity change, negative = inhibition, most hits filed as inhibitors | hit rate 0.31% among 330,000 | AID 540303; active = well fitted inhibition curve with a large enough effect; inconclusive = small, poorly fitted or top-dose-only effect; inactive = no such curve, though single readings can be large or run the other way; tested in mouse RAW 264.7 cells; note: potency is the fitted concentration of half-maximal effect; % is set by controls: 0 for no effect and ±100 for the full control effect; nearly all actives have a fitted effect of over 55% in size
ATXN2 expr inh = reduces ATXN2 reporter expression in HEK-293 cells; HEK-293 ATXN2-luciferase reporter, luminescence, 24 h; Potency, µM (series often up to 57 µM), without a hit: at the top dose activity change, negative = inhibition, actives largely listed as inhibitors; hit rate 0.72% among 360,000; note: potency is the fitted concentration of half-maximal effect; % is set by controls: 0 for no effect and ±100 for the full control effect; nearly all actives have a fitted effect of over 55% in size
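qHTS (up to 57 uM final) was run with 24 h compound exposure of reporter cells at 37 °C. Each well was multiplexed: SteadyGlo luminescence measured ATXN2-luciferase expression after a fluorogenic Gly-Phe-AFC viability readout (25 uM final).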
TGFb SMAD3 inh = inhibitors of TGF-b signaling; HepG2 CAGA-GFP TGF-b/SMAD3 reporter, GFP fluorescence, 18 h; TGF-beta stimulated, 500 pg/mL final; Potency, µM (top dose mostly 46.1 µM), inactives show at the top dose activity, negative = inhibition, most hits filed as inhibitors; hit rate 1.2% among 410,000; note: potency is the fitted concentration of half-maximal effect; % is set by controls: 0 for no effect and ±100 for the full control effect; nearly all actives have a fitted effect of over 65% in size
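TGF-beta reporter screen: HEPG2 CAGA-GFP, 1% FBS, 500 pg/mL TGF-beta final, 18 h; per-cell GFP summed per well; curves fitted and categorized by class.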
ATXN viability = viability counter-screen for ATXN expression inhibitors; S2 cells (HEK-293 line with an ATXN2-luciferase reporter) viability, CellTiter-Fluor protease fluorescence, 24 h; Potency, µM (highest dose often 56.7 µM), usual class: cytotoxic; AID 651635; hit rate 0.49% among 400,000; note: potency is the fitted concentration of half-maximal effect; nearly all actives have a fitted effect of over 40% in size
Giardia kill = kills Giardia lamblia. Giardia lamblia trophozoite viability. hit rate 0.15% among 340,000. activity change, % at 7.66 µM, hits read low; in the data active = activity change below about -80%; inconclusive = between about -30% and that limit;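 note: parasites exposed to compound for two days anaerobically before the ATP read; % is set by controls: 0 for no effect and ±100 for the full control effect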
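Viability, read as ATP luminescence: trophozoites at 100 cells/well, compound added, 48 hrs anaerobic at 37 deg C, then 15-30 min room-temperature development before reading.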
HepG2 tox-1 = HepG2 cytotoxicity, counter-screen for TGF-b inhibitors; hit rate 0.76% among 410,000; AID 588856; HepG2 CAGA-GFP viability, ATP luminescence, 18 h; Potency, µM (series often up to 46.1 µM), without a hit: top-dose activity change, negative = cytotoxicity, most hits filed as cytotoxic; note: potency is the fitted concentration of half-maximal effect
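HepG2 CAGA-GFP cells (1000/well, DMEM with 1% FBS) received compound, then TGF-beta at 500 pg/mL final, and were incubated 18 hours at 37 degrees C. Viability was read by CellTiter-Glo luminescence. Media-only wells were set as complete cell-killing and DMSO as no toxicity.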
TGFb CAGA inh = confirmation of TGF-b signaling inhibitors in HepG2 reporter cells. shares compounds with TGFb SMAD3 inh. HepG2 CAGA-GFP TGF-b reporter, GFP fluorescence, 18 h; cells stimulated with TGF-beta, 500 pg/mL. Potency, µM (doses to about 46.1 µM), without a hit: at the highest dose activity, negative = inhibition, actives largely listed as inhibitors. hit rate 63% among 1,600; note: potency is the fitted concentration of half-maximal effect; % is set by controls: 0 for no effect and ±100 for the full control effect; nearly all actives have a fitted effect of over 65% in size
HepG2 tox-2 = HepG2 cytotoxicity, TGF-b inhibitor counterscreen; shares compounds with TGFb SMAD3 inh; HepG2 CAGA-GFP viability, ATP luminescence, 18 h; cells stimulated with TGF-beta, 500 pg/mL; Potency, µM (top dose mostly 46.1 µM), for inactives: at the highest dose activity, negative = cytotoxicity, actives largely listed as inhibitors; hit rate 27% among 1,600; note: potency is the fitted concentration of half-maximal effect; % is set by controls: 0 for no effect and ±100 for the full control effect; nearly all actives have a fitted effect of over 70% in size
TGFb CCL64 inh = blocks TGF-b signaling in CCL64 reporter cells; Potency, µM (doses to about 46.1 µM), without a hit: at the top dose activity, negative = inhibition, hits mostly inhibitors; CCL64 CAGA-GFP reporter, TGF-b stimulated, GFP fluorescence, 18 h; hit rate 41% among 1,600; AID 720536; shares compounds with TGFb SMAD3 inh; note: potency is the fitted concentration of half-maximal effect; nearly all actives have a fitted effect of over 65% in size
COP TGFb inh = validation of TGF-b inhibitors in HepG2 COP promoter reporter. Potency, µM (highest dose often 46.1 µM), without a hit: at the highest dose activity, negative = inhibition, most hits filed as inhibitors. HepG2 COP-GFP TGF-b reporter, GFP fluorescence, 18 h; cells stimulated by added recombinant TGF-beta. shares compounds with TGFb SMAD3 inh. hit rate 3% among 1,600; note: potency is the fitted concentration of half-maximal effect; nearly all actives have a fitted effect of over 70% in size
* hit, by the source's call; i = inactive; u = inconclusive; x = not tested or not shown. Hits are enriched below; roughly 2.6% of the tested compounds scored in any of these assays. Unless noted, calls come from the whole dose curve; as a rule, active = well fitted curve in the direction sought with a large enough effect; inconclusive = small, poorly fitted or top-dose-only effect, or another doubt; inactive = no such curve, though single readings can be large; an effect the other way counts as inactive or inconclusive.

SMILES	uPA generation	ATXN2 expr inh	TGFb SMAD3 inh	ATXN viability	Giardia kill	HepG2 tox-1	others
CC(C)(C)c1ccc(Cn2c(=O)cnc3ccccc32)cc1	-14%	u	10µM*	i	-11	-16%	TGFb CAGA inh=18µM*;HepG2 tox-2=u;TGFb CCL64 inh=-27%;COP TGFb inh=-15%
CCc1nc(OCc2ccco2)c2sc3nc4c(cc3c2n1)COC(C)(C)C4	-3%	39%	u	i	2	-11%	TGFb CAGA inh=u;HepG2 tox-2=-16%;TGFb CCL64 inh=-1%;COP TGFb inh=19%
NC(=S)NN=Cc1c[nH]c2nccnc12	x	x	13µM*	u	x	-25%	TGFb CAGA inh=u;HepG2 tox-2=u;TGFb CCL64 inh=27%;COP TGFb inh=38%
CN(CCNC(=O)C1CCC(=O)N(Cc2ccc(Cl)cc2)C1)CCc1ccccc1 (stereo not drawn)	u	-12%	-7%	i	4	-45%
O=C(Nc1ccc(N2CCCC2)c(Cl)c1)c1cccnc1	-3%	45%	6%	u	4	-4%
Nc1ccc(C(=O)N/N=C/c2cn(Cc3ccc(F)cc3)c3ccccc23)cc1	3%	-8%	7.9µM*	i	-7	-13%	TGFb CAGA inh=5.8µM*;HepG2 tox-2=2.1µM*;TGFb CCL64 inh=-1%;COP TGFb inh=20%
c1c2c(cc3sc(N4CCOCC4)nc13)OCCO2	-10%	6.3µM*	0%	i	u	-58%
CCN(CC)C(=O)CSc1nnc2nnc3cc(Cl)ccc3n12	-1%	-21%	4µM*	i	-81*	-86%	TGFb CAGA inh=23µM*;HepG2 tox-2=23µM*;TGFb CCL64 inh=u;COP TGFb inh=u
O=C(CCC(=O)c1ccc(F)cc1)Nc1cccc(S(=O)(=O)Nc2cccc(Cl)c2)c1	-2%	0%	13µM*	i	6	-28%	TGFb CAGA inh=u;HepG2 tox-2=u;TGFb CCL64 inh=u;COP TGFb inh=19%
CCCN1CNc2c(c(=O)[nH]c(=S)n2CCc2ccc(OC)cc2)C1	x	x	x	x	-13	x
C(=C\c1ccccc1)/CN1CCN(C(c2nnnn2C2CCCC2)C2CC2)CC1 (stereo not drawn)	x	0%	7.9µM*	u	x	-27%	TGFb CAGA inh=u;HepG2 tox-2=-24%;TGFb CCL64 inh=-15%;COP TGFb inh=12%
COc1ccc(C2c3c(-c4ccc(F)cc4)n[nH]c3C(=O)N2c2ccccc2)cc1OC (stereo not drawn)	x	-10%	-3%	u	x	1%
CCOc1ccc(-c2nnc3n2N=C(c2ccc(OC)cc2)CS3)cc1	-4%	0%	19%	i	-9	-3%
Cc1csc[n+]1CC(=O)c1ccccc1	x	x	3%	x	x	-3%
CC(=O)N1CCc2c(sc(NC(=O)c3ccc(S(=O)(=O)N(C)C)cc3)c2C#N)C1	2%	1%	1%	i	-22	13%
CCCCN(CC)CCCNC(=O)C1CCN(c2nc3ccc(CC)cc3s2)CC1	x	x	x	x	x	-96%
COc1ccc(C(CCNCc2ccc(F)cc2)c2ccc(F)cc2)cc1 (stereo not drawn)	-3%	u	2.8µM*	u	9	7.9µM*	TGFb CAGA inh=u;HepG2 tox-2=16µM*;TGFb CCL64 inh=u;COP TGFb inh=u
CC(=O)N/C(=C/c1ccccc1)c1ccncc1	x	x	-4%	x	x	-22%
CC(=O)C1=C(O)C(=O)N(CC(=O)O)C1c1ccccc1Cl (stereo not drawn)	11%	-11%	11%	i	-16	9%
Cc1cc(N2CCN(c3ccccc3)CC2)n2cc(-c3ccccc3)nc2n1	-7%	22%	u	u	-30	-36%	TGFb CAGA inh=u;HepG2 tox-2=-8%;TGFb CCL64 inh=-27%;COP TGFb inh=25%
CCOc1ccc(NCc2nc3ccccc3n2CCOc2ccccc2)cc1	-8%	-15%	20µM*	u	8	-23%	TGFb CAGA inh=15µM*;HepG2 tox-2=-29%;TGFb CCL64 inh=-19%;COP TGFb inh=13%
CN(C)CCN(C)C1CN(Cc2ccc(F)cc2)S(=O)(=O)C1 (stereo not drawn)	x	3%	u	i	x	3%	TGFb CAGA inh=7%;HepG2 tox-2=-11%;TGFb CCL64 inh=-2%;COP TGFb inh=-4%
O=C(/C=C/c1ccco1)Oc1cccc2cccnc12	-9%	-38%	u	u	-5	-47%
CCOc1ccc(C2=Nn3c(nnc3-c3ccccc3OC)SC2)cc1	-14%	-19%	10µM*	i	4	-23%	TGFb CAGA inh=0.23µM*;HepG2 tox-2=-8%;TGFb CCL64 inh=0.46µM*;COP TGFb inh=-6%
Cc1ccccc1C1(CC(=O)N2CCCCC2C)CC(=O)N(Cc2cccnc2)C1=O (stereo not drawn)	x	x	x	i	x	x
SMILES	uPA generation	ATXN2 expr inh	TGFb SMAD3 inh	ATXN viability	Giardia kill	HepG2 tox-1	others
Cc1ccc(NC(=O)c2c(C)noc2-c2snnc2C)cc1	2%	-14%	4%	u	7	6%
CCCCCC/C=C/c1ccc(C2C3C=CCC(C)C3C(=O)N2Cc2ccccc2)c(F)c1 (stereo not drawn)	x	x	0%	x	26	-3%
Cc1ccc(CNc2nc(NCc3ccccc3)nc3ccsc23)c(C)c1	x	u	5µM*	u	x	-116%	TGFb CAGA inh=u;HepG2 tox-2=u;TGFb CCL64 inh=15µM*;COP TGFb inh=u
NNC(=O)c1[nH]c2ccc([N+](=O)[O-])cc2c1-c1ccccc1	u	x	3.5µM*	i	-12	-24%	TGFb CAGA inh=u;HepG2 tox-2=-19%;TGFb CCL64 inh=u;COP TGFb inh=-14%
CCCCc1ccc(NC(=O)COC(=O)c2ccccc2OCC(=O)Nc2ccc(Br)cc2)cc1	x	x	12%	x	x	0%
CN1CCN(c2ccc(NC(=O)c3ccc([N+](=O)[O-])o3)cc2Cl)CC1	-18%	-27%	10µM*	20µM*	u	-64%	TGFb CAGA inh=8.2µM*;HepG2 tox-2=16µM*;TGFb CCL64 inh=23µM*;COP TGFb inh=16%
COC(=O)CC1C(=O)NCCN1C(=O)CN1Cc2ccccc2OC(c2ccccc2)C1 (stereo not drawn)	x	x	x	i	x	x
NC1=C(Br)C(=O)c2ncccc2C1=O	-12%	5.3µM*	2.8µM*	13µM*	-9	2.8µM*	TGFb CAGA inh=1.2µM*;HepG2 tox-2=3.3µM*;TGFb CCL64 inh=4.6µM*;COP TGFb inh=4.6µM*
Cc1cc(NS(=O)(=O)c2ccc3nc(-c4ccccc4)[nH]c3c2)ccc1Br	x	u	u	u	x	-98%
COc1ccc(S(=O)(=O)N2CCCCCC2)cc1C(=O)N(C)Cc1ccc(Cl)cc1Cl	-3%	u	16µM*	u	13	0%	TGFb CAGA inh=18µM*;HepG2 tox-2=-19%;TGFb CCL64 inh=u;COP TGFb inh=31%
CCN(CC)C(=O)[C@H]1C[C@H](CC(=O)NCCCN(C)C)C(=O)N2CCc3c([nH]c4cc(-c5ccco5)ccc34)[C@]12C	-25%	6%	-1%	i	-9	-29%
